rTrxR1 inhibitor: rat TrxR1 inhibition; 1% of 390,000 active; recombinant rTrxR1, NADPH fluorescence consumption, selenite substrate; Potency, µM (doses to about 114 µM), inactives show at the top dose activity change, negative = inhibition, hits mostly inhibitors; also: % is scaled to controls: 0 for no effect and ±100 for the full control effect; nearly all actives have a fitted effect of over 65% in size
Target sequence (O89049 whole entry, looked up): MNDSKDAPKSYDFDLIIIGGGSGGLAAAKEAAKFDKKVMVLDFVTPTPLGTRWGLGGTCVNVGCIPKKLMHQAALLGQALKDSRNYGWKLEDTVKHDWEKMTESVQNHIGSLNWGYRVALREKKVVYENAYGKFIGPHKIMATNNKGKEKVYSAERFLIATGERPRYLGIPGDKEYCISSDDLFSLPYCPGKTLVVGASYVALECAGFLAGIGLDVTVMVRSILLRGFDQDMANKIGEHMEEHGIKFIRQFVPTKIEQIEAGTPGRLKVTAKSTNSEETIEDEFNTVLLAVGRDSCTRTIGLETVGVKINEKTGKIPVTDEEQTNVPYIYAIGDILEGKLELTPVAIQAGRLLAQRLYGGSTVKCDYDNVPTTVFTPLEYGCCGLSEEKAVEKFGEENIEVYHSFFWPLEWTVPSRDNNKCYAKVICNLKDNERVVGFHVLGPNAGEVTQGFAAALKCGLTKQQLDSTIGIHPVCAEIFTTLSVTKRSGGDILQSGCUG
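Rat TrxR1 (90 nM in the dispensed reagent) was pre-reduced with 400 uM NADPH for 5 min at room temperature, then incubated with compound for 15 min. After 400 uM selenite was added, NADPH fluorescence (Ex 340/Em 450 nm) was followed for 8 min.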
Mito fusion act: mitochondrial division inhibition or fusion activation; S. cerevisiae fusion-defective mutant growth rescue, CellTiterGlo 48 h; Potency, µM (titrated, usually from 46.1 µM), for the others: at the highest dose growth rescue (activation), hits mostly activators; 0.23% of 320,000 active; also: % of control where 0% means no effect; nearly all actives have a fitted effect of over 45% in size
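Growth-rescue viability read-out: after 48 h at the non-permissive 37C in glycerol/ethanol YPEG, yeast mitochondrial fusion mutants are measured by CellTiterGlo luminescence; compounds (23 nl pinned per well) restoring growth score as division inhibitors or fusion activators.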
IDH1 R132H inh: blocks human mutant IDH1 R132H enzyme. AID 602179. IDH1-R132H enzyme, NADPH consumption, diaphorase/resazurin fluorescence. Potency, µM (titrated, usually from 76.6 µM), for inactives: top-dose activity change, negative = inhibition, actives largely listed as inhibitors. 0.093% of 390,000 active. O75874; also: % is scaled to controls: 0 for no effect and ±100 for the full control effect; nearly all actives have a fitted effect of over 65% in size
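IDH1-R132H (0.5 ug/mL dispensed) in pH 7.5 Tris buffer was preincubated 30 min with compound, then given a substrate mix of 0.016 mM NADPH and 2 mM alpha-KG for 80 min at room temperature; remaining NADPH was read by diaphorase/resazurin fluorescence.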
Nrf2 inh: Nrf2 pathway inhibition | A549 ARE-Fluc reporter, luciferase luminescence, 18-24 h | Potency, µM (highest dose often 46 µM), without a hit: at the top dose activity change, negative = inhibition, most hits filed as inhibitors | 2.1% of 360,000 active; also: % is scaled to controls: 0 for no effect and ±100 for the full control effect; nearly all actives have a fitted effect of over 60% in size
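Concentration-response testing used A549 ARE_Fluc cells at 5000 cells/well. Following an 18-24 h compound incubation, viability was read by fluorescence (Ex 405/Em 525) and luciferase output by luminescence.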
TrxR1 substrate: is turned over as a substrate by rat TrxR1. Potency, µM (titrated, usually from 114 µM), without a hit: at the highest dose activity change, negative = substrate turnover. 0.01% of 390,000 active. O89049. purified TrxR1 substrate turnover, NADPH consumption readout; also: % is scaled to controls: 0 for no effect and ±100 for the full control effect; nearly all actives have a fitted effect of over 50% in size
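Rat TrxR1, dispensed at 90 nM, was prereduced with 400 uM NADPH (final) for 5 min at ~22 deg C, then incubated with compound 15 min before 400 uM selenite. A first-read NADPH fluorescence drop versus no-compound background flagged substrates.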
A549 viability: counter-screen for Nrf2 inhibitors: cytotoxicity in A549 cells; A549 ARE-Fluc cells, CellTiter-Fluor viability, 18-24 h; Potency, µM (top dose mostly 46 µM), without a hit: top-dose activity change, negative = cytotoxicity, most hits filed as inhibitors; 0.16% of 390,000 active; also: % is scaled to controls: 0 for no effect and ±100 for the full control effect
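A549 ARE_Fluc cells in 5% FBS OPTI-MEM were exposed to compounds in concentration-response for 18-24 h at 37 deg C. Viability was read by CellTiter-Fluor fluorescence (Ex 405/Em 525) after 30 min, before the luciferase read.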
* marks the source's active call; other numbers are inactive results; ? = inconclusive; nt = not tested or not shown; ! = not confirmed by another sample; [ ] = dose if it differs, or a comment. Only some compounds are listed: those with a hit (about 3.1% of all), similar ones and a draw of the others. Calls follow the shape of the dose curve; as a rule, active = well fitted curve in the direction sought with a large enough effect; inconclusive = small, poorly fitted or top-dose-only effect, or another doubt; inactive = no such curve, though single readings can be large; an effect the other way counts as inactive or inconclusive. Potency is read from the fitted curve at half-maximal effect.

SMILES	rTrxR1 inhibitor	Mito fusion act	IDH1 R132H inh	Nrf2 inh	TrxR1 substrate	A549 viability
Cc1ccc(S(=O)(=O)CNC(=S)c2cccc(C)c2)cc1	?	-9%	4%	nt	5%	-2%
CCOc1ccccc1N(CC(=O)Nc1ccc(OC)c(Cl)c1)S(=O)(=O)c1ccccc1	19%[57.1 µM]	nt	24%	nt	-8%[57.1 µM]	5%
CCCCNc1c(-c2ccc(OC)c(Sc3ccc(OC)cc3)c2)nc2ccccn12	50%	11%	3%	18µM*	59%	?
O=C(Nc1ccccc1C(=O)N1CCN(c2cccc(Cl)c2)CC1)C1=CSCCO1	18%	35µM*	-5%	?	-6%	-8%
O=C1C(Cl)=C(Nc2ccc(O)cc2)C(=O)c2ccccc21	?	-13%	0%	?	0%	?
O=C(Nc1ccc(N2CCN(C(=O)c3ccco3)CC2)cc1)c1ccc(Br)cc1	17%	0%	-9%	16µM*	1%	-11%
COc1ccc(NC(=S)N=Nc2c(O)[nH]c3ccccc23)cc1	-1%	14%	-3%	9.2µM*	-8%	?
Cc1nn2c(-c3ccco3)nnc2c2ccccc12	79µM*	2%	3%	23%	-9%	-9%
CCOC(=O)c1sc2nc(CC(=O)OC)nc(NCc3ccc(F)cc3)c2c1C	27%	4%	-3%	10µM*	63%	?
COc1cccc(CNc2ncnc3ccc(-c4c(C)noc4C)cc23)c1	10%	10%	nt	12µM*	6%	-1%
O=C(Cn1c(=O)nc(-c2ccccc2)c2ccccc21)NCCc1ccc(Cl)cc1	3%[57.1 µM]	nt	9%	nt	1%[57.1 µM]	-8%
Cn1c(CCN2CCN(c3ccccn3)CC2)nc2cc(NC(=O)COc3ccccc3)ccc21	10%	-8%	5%	23µM*	-2%	-4%
O=C(c1cccs1)N1CCCc2cc(NS(=O)(=O)c3ccc(F)cc3)ccc21	10%[57.1 µM]	nt	18%	nt	4%[57.1 µM]	0%
CCNc1ccccc1CP(=O)(c1ccccc1)c1ccccc1O (centres undefined)	50µM*	-11%	13%	-5%	-11%	2%
CN(C)c1cccc2c(C=C(C#N)C#N)ccc(N(C)C)c12	25µM*	-2%	0%	22%	-11%	0%
O=C(CCN=C1NS(=O)(=O)c2ccccc21)NCc1ccccc1F	15%[57.1 µM]	nt	-1%	17%	7%[57.1 µM]	-2%
CC(Oc1ccc(Br)cc1)C(=O)Nc1nc(-c2ccccn2)cs1 (centres undefined)	14%[57.1 µM]	-19%	-1%	16µM*	-11%	?
C=CC[C@H](c1ccc(F)cc1)N(CC(C)C)S(=O)(=O)C=C	0%	nt	nt	nt	-8%	nt
Cc1ccc(NC(=O)Cn2c(=O)c3cccn3c3ccccc32)c(C)c1	13%	1%	-7%	-10%	0%	5%
C/C=C/C=C\C(=O)Nc1cccc(C2=NOC3(C2)C[C@H](C(N)=O)N(C(=O)/C=C/C)C3)c1 (some centres undefined)	14µM*	3%	-6%	13%	8%	3%
O=c1c2cn[nH]c2nc(SCc2ccc3c(c2)OCCO3)n1-c1ccccc1	-1%[57.1 µM]	0%	-2%	21µM*	-2%	-16%
COc1ccc(-c2cnc(SCC(=O)Nc3ccc4c(c3)OCO4)n2Cc2ccco2)cc1	12%[11.4 µM]	11%	0%	?	8%[11.4 µM]	-13%
O=S(=O)(c1ccc(-c2csc(Nc3ccc(F)cc3)n2)cc1)N1CCCC1	10%	4%	0%	18µM*	13%	-29%
CC1=C(C(=O)OC(C)C)C(c2cn(-c3ccccc3)nc2-c2cccs2)NC(=O)N1 (centres undefined)	6%	-19%	-25%	18µM*	-12%	?
CN(C)c1ccc(/C=C/c2ccc3ncccc3c2)cc1	4%	nt	nt	nt	39%	nt
SMILES	rTrxR1 inhibitor	Mito fusion act	IDH1 R132H inh	Nrf2 inh	TrxR1 substrate	A549 viability
CCc1ccc(C(=O)C[N+]2(C)CCOCC2)cc1	43%	nt	nt	nt	19%	nt
CN1CCN(c2cc(=O)n(C3CCCCC3)c(=O)[nH]2)CC1	25µM*	-5%	-1%	6%	4%[57.1 µM]	16%
Cc1ccc(NS(=O)(=O)c2cc3c(cc2C)NC(=O)CO3)cc1C	nt	nt	nt	-16%	nt	1%
Cc1cccc2nc(-c3ccccn3)c(Nc3ccc(F)cc3)n12	9%	nt	-13%	16µM*	14%	?
COc1ccc(OCC(=O)Nc2ccc(-c3nc4cc(C)cc(C)c4o3)cc2)cc1	19%	nt	14%	?	6%	1%
Cc1ccc(CC(=O)NCc2nc(-c3ccccc3)no2)cc1	22%	nt	-2%	-2%	8%	1%
COc1ccc(C(=O)NNC(=O)C(=O)Nc2ccc(C)c(Cl)c2)cc1	17%	0%	3%	5.8µM*	-6%	?
Cc1ccc(NC(=O)c2ccc3c(c2)NC(=O)c2ccccc2S3)cc1	9%	nt	-9%	16µM*	14%	?
Cc1ccc2c(=O)cc(C(=O)Nc3ccc(S(=O)(=O)N4CCCCC4)cc3)oc2c1	21%	nt	13%	1%	4%	1%
Cc1ccc(-c2nc(-c3cc4cc(Cl)ccc4oc3=O)sc2C)cc1	-1%	nt	nt	10%	1%	-1%
Cc1cccc(CSc2nc(N)c(C#N)c(-c3cccs3)c2C#N)c1	23%	13µM*	1%	?	19%	?
COc1ccc(-c2c[n+]3c(n2-c2ccc(C)cc2)CCCCC3)cc1	31%	-1%	8%	?	13%	-18%
COc1ccc(-c2cc(C(F)(F)F)n3nc(C(=O)N4CCCCC4)cc3n2)cc1OC	-12%	3%	10%	26µM*	-12%	-19%
CCn1c(SCC(=O)Nc2nc3ccc(C)cc3s2)nc2c(c1=O)SC(C)C2 (centres undefined)	16%[57.1 µM]	-8%	-2%	18µM*	5%[57.1 µM]	?
Cc1cc(C)c2sc(N(CCN(C)C)C(=O)c3c(F)cccc3F)nc2c1	9%	12%	4%	12%	-4%	2%
COc1ccc(OC)c(Nc2ncnc3sccc23)c1	11%	-12%	2%	0%	-1%	0%
C(=N\Nc1nc2ccccc2[nH]1)/c1ccccn1	19%	-1%	26%	?	-3%	?

Assay outcomes deposited in PubChem by National Center for Advancing Translational Sciences (NCATS).
